In PubChem BioAssay:
The source made the active and inactive calls.

Key:
[1] = tested on: PRMT1 (protein arginine N-methyltransferase 1); assay: PRMT1 binders on small-molecule microarrays, primary screen, biochemical, small-molecule microarray, 635 nm fluorescence (AID 1088); conditions: small-molecule microarray binding, higher = more signal;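 further: binding of Prmt1 protein to compounds spotted on small-molecule microarray slides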
[2] = yeast growth modulation, basal conditions, primary screen, YJM789 clinical isolate, OD600, 24 h (AID 1089);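 further: growth of clinical yeast isolate S. cerevisiae YJM 789 seeded 1000 cells per well; test concentration not given here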; conditions: S. cerevisiae YJM789 growth, higher = more signal, called active from +8 up or from −8 down
[3] = fission yeast growth modulation, primary screen, strain 972, OD600, 24 h, no modulator (AID 1090);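 further: basal condition with compound alone and no growth modifier present; test concentration not given here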; conditions: S. pombe 972 growth, higher = more signal, called active from +8 up or from −8 down
[4] = S. cerevisiae growth modulation with rapamycin, primary screen, strain BY4716, OD600, 96 h (AID 1091); conditions: higher = more signal, called active from +8 up or from −8 down; further: test concentration not given here
[5] = molecular target: Torsin-1A-interacting protein 2 (Homo sapiens) (UniProt Q8NFQ8); assay: LULL1 binders on small-molecule microarray, primary screen, cell lysate, human LULL1 lysate, 635/667 nm fluorescence (AID 1092); conditions: hLULL1 lysate binding, 635 nm fluorescence, higher = more signal;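 further: probe is lysate of COS7 cells overexpressing human LULL1; score merges per-feature 667 nm fluorescence with signal-to-noise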
[6] = E. coli growth modulation, two-sided OD650, primary screen, E. coli filamentation project, strain DRC41, 24 h (AID 1093); conditions: OD650, 24 h, higher = more signal, called active from +8 up or from −8 down;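 further: MC1000 strain lacking acrAB efflux and sulA so SOS filamentation is blocked; test concentration not given here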
[7] = small-molecule microarray binders of probe aLefty2, primary screen, biochemical, biotinylated probe, 635/667 nm fluorescence (AID 1094); conditions: higher = more signal;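 further: score merges spot fluorescence near 667 nm with spot signal-to-noise ratio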
[8] = tested on: Noggin (protein binding on small-molecule microarray); assay: Noggin binders on small-molecule microarray, primary screen, biochemical, 635/667 nm fluorescence (AID 1095); conditions: 635 nm fluorescence, higher = more signal;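 further: score merges 667 nm feature fluorescence with signal to noise over triplicate slides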
[9] = molecular target: Neurogenic locus notch homolog protein 3 (Homo sapiens) (UniProt Q9UM47); assay: NOTCH3 binders on small-molecule microarray, primary screen, biochemical, 635/667 nm fluorescence (AID 1096); conditions: NOTCH3 binding, 635 nm fluorescence, higher = more signal
[10] = small-molecule microarray binders of probe aEGFR, primary screen, biochemical, biotinylated probe, 635/667 nm fluorescence (AID 1097); conditions: higher = more signal;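 further: probe is a biotinylated anti-EGFR antibody binding compounds printed on slides; score combines fluorescence near 667 nm and signal to noise of each spot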
[11] = tested on: Plasmodium falciparum Sir2 (PF13_0152, Sir2A); assay: pfSir2 binders on small-molecule microarrays, primary screen, biochemical, small-molecule microarray, 635 nm fluorescence (AID 1098); conditions: small-molecule microarray binding, fluorescence 635 nm; higher = more signal;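 further: score merges spot fluorescence intensity with its signal-to-noise ratio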
[12] = small-molecule microarray binders of probe aDKK1, primary screen, biochemical, biotinylated probe, 635/667 nm fluorescence (AID 1099); conditions: higher = more signal;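 further: score merges 667nm spot fluorescence with signal to noise across triplicate slides; reference of the scale not given here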
[13] = small-molecule microarray binders of probe aCHRDL2, primary screen, biochemical, biotinylated probe, 635/667 nm fluorescence (AID 1100); conditions: higher = more signal
[14] = splicing luciferase reporter signal modulators, primary screen, spliceosome inhibition project, cell-based, HEK293, splice +/- reporter (AID 1101); conditions: luminescence, 24 h, higher = more signal, called active from +8 up or from −8 down;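 further: HEK293 cells carrying a splicing-competent luciferase reporter gene; test concentration not given here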
[15] = molecular target: Fibroblast growth factor 10 (Homo sapiens) (UniProt O15520); assay: FGF10 binders on small-molecule microarrays, primary screen, biochemical, small-molecule microarray, 635 nm fluorescence (AID 1102); conditions: FGF10 binding, fluorescence 635 nm, higher = more signal
[16] = tested on: glycogen synthase kinase-3 (GSK3A per assay name; protocol says GSK3B); assay: GSK3 binders on small-molecule microarrays, primary screen, biochemical, small-molecule microarray, 635 nm fluorescence, GSK3A (AID 1103); conditions: small-molecule microarray binding, fluorescence 635 nm; higher = more signal; further: the record names both GSK3A and GSK3B
[17] = molecular target: Epidermal growth factor receptor (Homo sapiens) (UniProt P00533); assay: EGFR binders on small-molecule microarrays, primary screen, biochemical, small-molecule microarray, 635 nm fluorescence (AID 1104); conditions: EGFR binding, higher = more signal;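 further: score merges 667 nm emission intensity with spot signal to noise over triplicate slides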
[18] = molecular target: Follistatin-related protein 3 (Homo sapiens) (UniProt O95633); assay: FSTL3 binders on small-molecule microarrays, primary screen, biochemical, small-molecule microarray, 635 nm fluorescence (AID 1105); conditions: FSTL3 binding, higher = more signal;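 further: score merges emission near 667 nm and signal to noise per printed spot across three slides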
[19] = molecular target: Dickkopf-related protein 1 (Homo sapiens) (UniProt O94907); assay: DKK1 binders on small-molecule microarrays, primary screen, biochemical, small-molecule microarray, 635 nm fluorescence scan (AID 1106); conditions: DKK1 binding, higher = more signal;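 further: score merges emission near 667 nm with signal to noise over three replicate slides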
[20] = tested on: Inhibin beta A chain (activin A); assay: INHBA (activin A) binders on microarrays, primary screen, biochemical, small-molecule microarray, 635 nm fluorescence scan (AID 1107); conditions: small-molecule microarray binding, higher = more signal;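 further: mouse activin A protein probed at 4.33 µg/mL on printed slides; score merges bound-protein fluorescence near 667 nm with spot signal-to-noise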

Sequence of Neurogenic locus notch homolog protein 3 (Homo sapiens) (Q9UM47 whole entry, looked up): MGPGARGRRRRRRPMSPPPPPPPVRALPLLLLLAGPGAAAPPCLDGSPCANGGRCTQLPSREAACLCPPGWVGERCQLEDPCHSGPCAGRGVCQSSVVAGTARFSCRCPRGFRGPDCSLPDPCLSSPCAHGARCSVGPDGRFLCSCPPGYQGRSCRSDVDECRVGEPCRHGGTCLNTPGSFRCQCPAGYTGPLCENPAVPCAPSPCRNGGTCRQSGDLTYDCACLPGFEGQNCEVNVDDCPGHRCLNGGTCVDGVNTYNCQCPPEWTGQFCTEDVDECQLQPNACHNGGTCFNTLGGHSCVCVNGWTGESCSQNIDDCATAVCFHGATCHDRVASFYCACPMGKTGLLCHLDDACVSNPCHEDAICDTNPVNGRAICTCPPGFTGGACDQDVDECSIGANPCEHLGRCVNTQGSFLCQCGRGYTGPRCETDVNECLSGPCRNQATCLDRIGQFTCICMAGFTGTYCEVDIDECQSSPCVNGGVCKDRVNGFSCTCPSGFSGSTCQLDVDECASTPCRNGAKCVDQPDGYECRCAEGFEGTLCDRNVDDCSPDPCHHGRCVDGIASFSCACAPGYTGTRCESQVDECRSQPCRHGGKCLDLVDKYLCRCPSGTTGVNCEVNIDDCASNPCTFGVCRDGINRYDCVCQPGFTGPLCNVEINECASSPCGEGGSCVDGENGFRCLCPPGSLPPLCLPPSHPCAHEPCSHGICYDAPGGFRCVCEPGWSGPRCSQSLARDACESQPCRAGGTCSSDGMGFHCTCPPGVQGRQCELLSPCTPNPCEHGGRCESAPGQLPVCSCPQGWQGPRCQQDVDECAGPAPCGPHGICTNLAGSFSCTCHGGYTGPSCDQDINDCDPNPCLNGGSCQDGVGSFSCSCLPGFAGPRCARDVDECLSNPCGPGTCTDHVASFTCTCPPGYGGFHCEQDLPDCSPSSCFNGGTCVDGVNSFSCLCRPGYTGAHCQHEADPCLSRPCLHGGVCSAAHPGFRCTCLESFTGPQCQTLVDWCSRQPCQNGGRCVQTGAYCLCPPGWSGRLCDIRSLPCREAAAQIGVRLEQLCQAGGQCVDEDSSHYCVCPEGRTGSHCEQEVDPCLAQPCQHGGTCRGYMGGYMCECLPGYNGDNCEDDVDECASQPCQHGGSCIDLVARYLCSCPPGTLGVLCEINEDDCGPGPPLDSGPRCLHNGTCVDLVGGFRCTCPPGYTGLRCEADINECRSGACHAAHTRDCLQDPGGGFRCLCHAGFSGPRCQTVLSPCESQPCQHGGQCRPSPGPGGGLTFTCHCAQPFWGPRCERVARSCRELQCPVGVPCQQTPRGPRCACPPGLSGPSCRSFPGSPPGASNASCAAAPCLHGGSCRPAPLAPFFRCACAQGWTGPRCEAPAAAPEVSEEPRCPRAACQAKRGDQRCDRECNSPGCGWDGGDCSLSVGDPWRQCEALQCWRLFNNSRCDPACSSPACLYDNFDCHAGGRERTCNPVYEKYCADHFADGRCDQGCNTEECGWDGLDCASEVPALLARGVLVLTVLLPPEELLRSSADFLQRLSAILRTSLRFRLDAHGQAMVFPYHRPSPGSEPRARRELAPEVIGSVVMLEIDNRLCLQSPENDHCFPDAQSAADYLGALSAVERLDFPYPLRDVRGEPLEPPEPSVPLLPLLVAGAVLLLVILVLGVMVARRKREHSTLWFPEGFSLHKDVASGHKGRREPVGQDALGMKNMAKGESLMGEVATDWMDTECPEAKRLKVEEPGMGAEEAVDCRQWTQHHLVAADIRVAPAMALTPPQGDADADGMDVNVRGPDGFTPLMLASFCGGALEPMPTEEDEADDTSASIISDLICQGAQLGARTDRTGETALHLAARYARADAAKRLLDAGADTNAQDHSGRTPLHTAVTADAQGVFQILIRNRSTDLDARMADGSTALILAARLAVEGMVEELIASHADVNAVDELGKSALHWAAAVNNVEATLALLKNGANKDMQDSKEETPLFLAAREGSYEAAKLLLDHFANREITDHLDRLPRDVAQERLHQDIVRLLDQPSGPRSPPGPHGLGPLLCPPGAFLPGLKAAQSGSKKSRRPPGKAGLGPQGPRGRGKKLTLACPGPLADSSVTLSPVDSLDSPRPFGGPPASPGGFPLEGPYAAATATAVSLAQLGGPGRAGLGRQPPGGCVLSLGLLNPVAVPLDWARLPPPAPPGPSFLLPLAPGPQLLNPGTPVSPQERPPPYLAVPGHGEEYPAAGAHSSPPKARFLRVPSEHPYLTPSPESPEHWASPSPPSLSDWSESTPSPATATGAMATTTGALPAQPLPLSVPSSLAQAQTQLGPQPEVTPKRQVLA
Sequence of Torsin-1A-interacting protein 2 (Homo sapiens) (Q8NFQ8 whole entry, looked up): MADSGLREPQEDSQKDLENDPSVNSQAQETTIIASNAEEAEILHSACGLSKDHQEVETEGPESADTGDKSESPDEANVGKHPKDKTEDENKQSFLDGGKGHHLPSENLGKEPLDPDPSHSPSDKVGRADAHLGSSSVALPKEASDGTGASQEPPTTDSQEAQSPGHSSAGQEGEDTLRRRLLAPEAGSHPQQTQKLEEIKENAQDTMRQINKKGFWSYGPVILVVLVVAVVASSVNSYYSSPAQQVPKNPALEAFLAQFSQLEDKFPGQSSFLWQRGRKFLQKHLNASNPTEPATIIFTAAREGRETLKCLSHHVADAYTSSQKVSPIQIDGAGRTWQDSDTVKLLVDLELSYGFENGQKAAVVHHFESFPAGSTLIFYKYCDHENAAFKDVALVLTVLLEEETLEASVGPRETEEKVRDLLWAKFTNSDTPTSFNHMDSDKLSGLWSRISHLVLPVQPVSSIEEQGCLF
Sequence of Epidermal growth factor receptor (Homo sapiens) (P00533 whole entry, looked up): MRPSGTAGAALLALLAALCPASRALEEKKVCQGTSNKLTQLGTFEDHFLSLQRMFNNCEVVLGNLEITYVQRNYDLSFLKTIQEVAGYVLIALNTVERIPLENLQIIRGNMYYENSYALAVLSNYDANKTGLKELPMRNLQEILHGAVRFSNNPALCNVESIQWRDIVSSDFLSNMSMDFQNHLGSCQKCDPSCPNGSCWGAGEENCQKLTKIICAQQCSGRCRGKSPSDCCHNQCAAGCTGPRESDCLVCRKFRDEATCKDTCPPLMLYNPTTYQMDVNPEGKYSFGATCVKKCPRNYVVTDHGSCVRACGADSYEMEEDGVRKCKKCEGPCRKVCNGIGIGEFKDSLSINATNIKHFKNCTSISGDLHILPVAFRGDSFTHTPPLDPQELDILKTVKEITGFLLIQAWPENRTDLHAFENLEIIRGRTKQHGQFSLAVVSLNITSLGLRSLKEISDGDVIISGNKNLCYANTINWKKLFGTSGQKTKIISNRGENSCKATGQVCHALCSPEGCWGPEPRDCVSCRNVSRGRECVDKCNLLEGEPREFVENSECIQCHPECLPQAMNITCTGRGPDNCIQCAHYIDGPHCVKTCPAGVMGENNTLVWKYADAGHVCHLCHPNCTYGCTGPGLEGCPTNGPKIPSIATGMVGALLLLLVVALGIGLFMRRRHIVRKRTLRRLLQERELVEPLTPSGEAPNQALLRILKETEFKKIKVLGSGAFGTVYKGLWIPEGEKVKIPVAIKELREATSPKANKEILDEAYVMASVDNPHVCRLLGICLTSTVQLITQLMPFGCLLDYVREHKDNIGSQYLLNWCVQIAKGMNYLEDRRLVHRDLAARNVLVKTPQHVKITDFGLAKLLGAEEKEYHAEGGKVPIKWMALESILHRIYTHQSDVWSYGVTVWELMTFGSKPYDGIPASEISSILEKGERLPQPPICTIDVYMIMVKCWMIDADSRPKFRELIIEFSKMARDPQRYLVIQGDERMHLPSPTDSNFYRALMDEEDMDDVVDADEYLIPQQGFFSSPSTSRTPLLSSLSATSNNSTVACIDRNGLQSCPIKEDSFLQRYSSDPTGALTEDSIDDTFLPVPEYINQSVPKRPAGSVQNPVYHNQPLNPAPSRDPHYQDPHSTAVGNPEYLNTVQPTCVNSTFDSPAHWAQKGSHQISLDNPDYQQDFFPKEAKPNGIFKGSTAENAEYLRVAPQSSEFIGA
Sequence of Fibroblast growth factor 10 (Homo sapiens) (O15520 whole entry, looked up): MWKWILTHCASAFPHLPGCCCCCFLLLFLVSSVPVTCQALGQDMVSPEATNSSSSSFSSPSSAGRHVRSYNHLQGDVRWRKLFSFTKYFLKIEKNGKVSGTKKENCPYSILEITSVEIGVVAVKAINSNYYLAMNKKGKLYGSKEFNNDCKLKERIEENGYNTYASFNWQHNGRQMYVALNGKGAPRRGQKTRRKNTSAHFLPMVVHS
Sequence of Follistatin-related protein 3 (Homo sapiens) (O95633 whole entry, looked up): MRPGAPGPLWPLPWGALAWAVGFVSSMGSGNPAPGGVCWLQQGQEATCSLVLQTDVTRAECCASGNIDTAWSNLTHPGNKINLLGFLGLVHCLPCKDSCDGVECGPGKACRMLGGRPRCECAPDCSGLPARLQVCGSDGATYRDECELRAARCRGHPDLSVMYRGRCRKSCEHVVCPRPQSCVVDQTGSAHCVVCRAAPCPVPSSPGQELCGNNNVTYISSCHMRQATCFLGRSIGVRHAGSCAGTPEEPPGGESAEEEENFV
Sequence of Dickkopf-related protein 1 (Homo sapiens) (O94907 whole entry, looked up): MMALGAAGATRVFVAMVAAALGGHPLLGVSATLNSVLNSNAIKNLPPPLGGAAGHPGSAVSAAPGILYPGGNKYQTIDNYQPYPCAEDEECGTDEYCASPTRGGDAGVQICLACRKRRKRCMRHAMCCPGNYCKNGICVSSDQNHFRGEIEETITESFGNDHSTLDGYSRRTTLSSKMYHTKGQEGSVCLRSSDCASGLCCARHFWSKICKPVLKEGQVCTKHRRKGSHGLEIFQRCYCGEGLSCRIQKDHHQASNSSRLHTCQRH

SMILES | composite z-score [1] | z-score [2] | z-score [3] | z-score [4] | composite z-score [5] | z-score [6] | composite z-score [7] | composite z-score [8] | composite z-score [9] | composite z-score [10] | composite z-score [11] | composite z-score [12] | composite z-score [13] | z-score [14] | composite z-score [15] | composite z-score [16] | composite z-score [17] | composite z-score [18] | composite z-score [19] | composite z-score [20]
COc1ccc(C#C[C@@H]2C=C[C@H](OC(C)=O)[C@@H](COC(C)=O)O2)cc1 | 0.474 | -0.551 (inactive) | -2.35 (inactive) | -0.451 (inactive) | 0.387 | 1.04 (inactive) | 0.0164 | 0.622 | 0.493 | -0.122 | 0.647 | -0.174 | -0.289 | -0.613 (inactive) | 0.465 | 0.185 | 0.586 | 0.842 | 0.476 | 1.18
CCOC(=O)C1=NO[C@]2(C=C(Br)C3(OCCCO3)[C@H]3O[C@H]32)C1 | -0.365 | -0.658 (inactive) | -1.06 (inactive) | -0.155 (inactive) | 0.141 | 0.874 (inactive) | -0.244 | -0.519 | -0.862 | 0.0214 | -0.695 | -0.32 | -0.274 | 0.437 (inactive) | 0.18 | -0.512 | -0.203 | -0.425 | -0.123 | 0.549
CO[C@@H]1COC(=O)[C@H](CCSC)NC(=O)CC=C[C@@H](C)COC(=O)CCC[C@H]1C | 1.55 | -1.16 (inactive) | 0.583 (inactive) | -1.25 (inactive) | -0.86 | -0.0886 (inactive) | -0.0225 | 1.82 | 0.249 | 0.232 | 0.919 | -0.374 | -1.25 | -0.433 (inactive) | 0.399 | 1.26 | 1.03 | 1.03 | 2.36 | -1.51
CC(C)(C)N1C(=O)[C@H]2[C@H]3[C@H](O)[C@H](O)CC(=O)[C@@H]3CC[C@H]2C1=O | 0.33 | -0.128 (inactive) | -0.509 (inactive) | -0.0675 (inactive) | -0.26 | -0.561 (inactive) | -0.204 | 0.562 | 0.373 | -0.147 | 0.369 | -0.227 | -0.658 | 0.343 (inactive) | 0.639 | 0.239 | 0.479 | 0.265 | 0.711 | 0.156
C=CC[C@@H]1C=C[C@H](ON=C(C)CCN2CCc3nc(-c4ccccc4)c(-c4ccccc4)cc3C2)[C@@H](CO)O1 | 1.55 | -0.67 (inactive) | -4.53 (inactive) | -3.82 (inactive) | 1.53 | 1.42 (inactive) | -0.152 | 0.631 | 0.858 | -0.0332 | 0.775 | -0.243 | -0.574 | 0.0139 (inactive) | 0.524 | 0.702 | 0.359 | 0.808 | 0.627 | 1.07
COC(=O)CC=C[C@@H](C)[C@@H](C=NO[C@H](C)c1cn([C@H](CO)Cc2ccccc2)nn1)OC | 1.14 | -0.14 (inactive) | -0.617 (inactive) | -0.0624 (inactive) | 0.169 | 0.0673 (inactive) | -0.12 | 1.37 | 0.614 | 0.0556 | 0.611 | -0.233 | -0.736 | 0.934 (inactive) | 0.877 | 0.483 | 0.952 | 0.515 | 1.06 | -0.34
CCc1cc2c(nc1CC)CCN(CCC(C)=NO[C@@H](C)c1cn([C@H](CO)Cc3ccccc3)nn1)C2 | -0.329 | 0.687 (inactive) | 0.22 (inactive) | -0.215 (inactive) | 0.559 | -0.189 (inactive) | 0.0336 | 0.42 | 0.438 | -0.0679 | 0.6 | -0.102 | 0.0143 | 0.113 (inactive) | -0.122 | -0.32 | 0.253 | 0.474 | 0.436 | 1.29
O=C1C=C[C@@H](O)[C@@H]2[C@@H]3C(=O)N(C[C@@H]4CCCO4)C(=O)[C@@H]3CC[C@@H]12 | -0.168 | 0.026 (inactive) | -0.479 (inactive) | 0.818 (inactive) | 0.276 | 0.656 (inactive) | -0.139 | 0.54 | 0.541 | -0.0208 | 0.27 | -0.0602 | -0.454 | 0.186 (inactive) | 0.513 | 0.496 | 0.645 | 0.591 | 1.17 | 0.451
CC(C)=CCCC(C)=CCON=C1C[C@@H](O)[C@@H](O)[C@@H]2[C@@H]3C(=O)N(c4cccc(Oc5ccccc5)c4)C(=O)[C@@H]3CC[C@@H]12 | 0.355 | 0.164 (inactive) | -0.153 (inactive) | -0.184 (inactive) | 1.15 | 0.951 (inactive) | -0.124 | -0.283 | 0.751 | -0.0302 | 0.517 | 0.132 | -0.209 | -0.991 (inactive) | 0.612 | -0.112 | 0.118 | 0.574 | 0.373 | 0.399
CO[C@H](C1CCCCC1)[C@H](C)C=CCC(=O)OCCCc1ccccc1 | -0.53 | 1.37 (inactive) | 0.5 (inactive) | 1.49 (inactive) | -0.242 | -0.0775 (inactive) | -0.192 | -0.0107 | -0.226 | -0.134 | -0.023 | -0.38 | -0.708 | -0.0118 (inactive) | 0.227 | -0.518 | 0.471 | 0.201 | 0.287 | 0.332
